From PubChem BioAssay
Compounds with a hit are over-represented: about 19% of the library has one in this group of screens.
HT1080 IDH1KD tx: qHTS for induction of synthetic lethality in tumor cells producing 2HG: qHTS for the HT-1080-IDH1KD cell line | HT-1080 IDH1 knockdown viability, ATP luminescence, 48 h | Potency, µM (top dose mostly 46.1 µM), for inactives: top-dose activity, negative = toxicity, usual class: cytotoxic | 360,000 compounds, 2% hits | AID 686971, 2013;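 further: potency means the concentration at half of the fitted maximal effect; 0% = DMSO wells and -100% = cell-free medium wells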
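Cytotoxicity counter-line: IDH1KD HT-1080, 48 h, CellTiter-Glo. Curves classed by r2, magnitude and activity.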
DT40 TDP1 CPT: qHTS for Inhibitors of human tyrosyl-DNA phosphodiesterase 1 (TDP1): qHTS in cells in presence of CPT; chicken DT40 Tdp1-/-;hTDP1 cells + 20 nM CPT, ATP luminescence, 48 h; Potency, µM (top dose mostly 46.2 µM), without a hit: at the highest dose activity change, negative = growth inhibition, usual class: inhibitors; 420,000 compounds, 12% hits; AID 686979, 2013; further: potency means the concentration at half of the fitted maximal effect; nearly all actives have a fitted effect of over 55% in size
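Chicken DT40 Tdp1-/- cells complemented with human TDP1, 400 cells/well, exposed to compounds plus 20 nM camptothecin for at least 48 h at 37 C; viability read as ATP content by CellTiter-Glo luminescence.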
DT40 TDP1 no CPT: qHTS for Inhibitors of human tyrosyl-DNA phosphodiesterase 1 (TDP1): qHTS in cells in absence of CPT. DT40 Tdp1-/- hTDP1 cells, no CPT, ATP luminescence, 48 h. Potency, µM (titrated, usually from 46.2 µM), inactives show at the top dose activity change, negative = growth inhibition, usual class: inhibitors. 420,000 compounds, 15% hits; further: potency means the concentration at half of the fitted maximal effect; nearly all actives have a fitted effect of over 55% in size
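Readout: luminescence from CellTiter-Glo after 30 min in the dark at RT. Cells: DT40 Tdp1-/- with stable hTDP1, 400/well. Exposure: compounds alone, ≥48 hr, 37 °C.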
IL1B secr inh: qHTS for Inhibitors of Inflammasome Signaling: IL-1-beta AlphaLISA Primary Screen; 360,000 compounds, 4.7% hits; AID 743279, 2014; THP-1 LPS/ATP IL-1B secretion, AlphaLISA, 16 h; hits give low values; activity change, % at 57.5 µM; in the data active means activity change below about -50%; inconclusive means mostly about -30% to -49%
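Secreted IL-1B measured by AlphaLISA bead assay after 16 h compound exposure of THP-1 cells; compounds (final up to 57.5 uM) added 1 h before LPS (250 ng/mL) and ATP (1.25 mM) stimulation; lower signal means less secretion.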
HT1080NT lethal: qHTS for induction of synthetic lethality in tumor cells producing 2HG: qHTS for the HT-1080-NT fibrosarcoma cell line; 360,000 compounds, 1.6% hits; HT-1080-NT fibrosarcoma viability, CellTiter-Glo ATP luminescence, 48 h; AID 686970, 2013; Potency, µM (highest dose often 46.1 µM), without a hit: at the top dose activity, negative = less viability, most hits filed as cytotoxic;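 further: NT is the 2HG producing partner of a matched IDH1 knockdown line; potency means the concentration at half of the fitted maximal effect; 0% = DMSO-treated cells and -100% = media-only wells without cells; nearly all actives have a fitted effect of over 55% in size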
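Read-out is CellTiter-Glo luminescence after 10 minutes at room temperature, following 48 hours' compound treatment of HT-1080-NT cells (750 cells/well, RPMI, 5% FBS, 37 degrees C).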
Numbers without * were called inactive; u = inconclusive; x = no result shown; [ ] = dose if it differs, or a comment. Unless noted, the call rests on the fitted dose curve; in most records, active means well fitted curve in the direction sought with a large enough effect; inconclusive means small, poorly fitted or top-dose-only effect, or another doubt; inactive means no such curve, though single readings can be large; an effect the other way counts as inactive or inconclusive. Unless noted, on the % scale 0 is the no-effect control and ±100 the full control effect.

SMILES	HT1080 IDH1KD tx	DT40 TDP1 CPT	DT40 TDP1 no CPT	IL1B secr inh	HT1080NT lethal
COc1ccccc1C(NC(=O)C1CCN(CCOc2ccc(Cl)cc2Cl)CC1)c1ccccn1 (centres undefined)	15µM*	u	u	0	u
Cn1c(=O)n(C)c2cc([N+](=O)[O-])c(N3CCN(C(=O)c4cccc(Cl)c4)CC3)cc21	-13%	u	18µM*	-6	0%
CN(CC(=O)Nc1ccc(Cl)c(C(F)(F)F)c1)C(=O)c1ccc(S(=O)(=O)N2CCOCC2)cc1	10µM*	4.6µM*	6.5µM*	73	-24%[9.24 µM]
Cc1ccc(C(=O)N2CCN(S(=O)(=O)c3ccccc3[N+](=O)[O-])CC2)o1	-1%	-25%	u	-1	0%
CC(=NO)C1CCC2C3CCC4CC(=NO)CCC4(C)C3C(C)(O)CC12C (centres undefined)	16%	u	15µM*	24	9%
CCOc1ccc(OCC)c(Nc2nc3ccccc3c3nnc(C)n23)c1	x	1%	u	x	x
CC(OC(=O)c1ccc(OCC2CCCO2)cc1)C(=O)N(C)Cc1ccccc1 (centres undefined)	-3%	u	u	-3	4%
O=C(NNc1ccccn1)C(c1ccccc1)c1ccccc1	5%	9%	12%	0	6%
CCOc1ccc(NC(=O)c2ccc(N3CC4CC(C3)c3cccc(=O)n3C4)c(N)c2)cc1 (centres undefined)	-1%	u	-21%	67	-5%
O=C(c1cc2ccccc2oc1=O)N(Cc1ccc2c(c1)OCO2)Cc1ccco1	9%	u	9.2µM*	-10	-11%
O=C(NC1CCCC1)C(c1ccc(Cl)cc1)N(Cc1ccc(F)cc1)C(=O)CCl (centres undefined)	-2%	2.6µM*	2.6µM*	u	-9%
Cc1ccccc1NC(=O)COc1ccc2oc3c(c2c1)CCCC3	x	16µM*	18µM*	x	x
CCOC1=C2CN(S(=O)(=O)c3ccc(C)cc3)C(c3ccccc3)CC2N(S(=O)(=O)c2ccc(C)cc2)C(c2ccc(Br)cc2)C1 (centres undefined)	22%	-8%	u	1	23%
Cc1ccc(C(=O)CC2(O)C(=O)N(CCc3ccccc3)c3ccc(Cl)cc32)cc1 (centres undefined)	x	21µM*	23µM*	x	x
Cc1ccc(/C=C2\SC(=O)N(CCNC(=O)C3CSC4(C)CCC(=O)N34)C2=O)cc1 (centres undefined)	6%	u	15µM*	u	5%
O=C1NC(=Nc2cccnc2)S/C1=C/c1ccc(F)cc1	u	2.9µM*	3.3µM*	13	u
Clc1ccc(-c2nc3n(n2)Cc2ccccc2-3)cc1	-4%	-15%	-17%	12	-13%
COc1ccc(NC(=O)c2c(N)no[n+]2[O-])cc1	0.73µM*	-5%	-26%	-20	0.73µM*
CCOC(=O)C1=CCN(S(=O)(=O)c2ccc(C)cc2)C1c1ccccc1F (centres undefined)	1%	u	u	18	-3%
CCN1CCN(Cc2ccc(NC(=O)c3ccc(C)c(NC(=O)c4c[nH]c5cc(C(F)(F)F)ccc5c4=O)c3)cc2C(F)(F)F)CC1	3.3µM*	4.6µM*	4.1µM*	-105*	3.3µM*
CC(=O)Oc1cc(C(F)(F)F)ccc1C(=O)O	x	-2%[21.1 µM]	-28%[21.1 µM]	x	x
C=CCn1c(C)nc2c(sc3nc4c(cc32)COC(C)(C)C4)c1=O	16%	u	u	-17	5%
CCCCCCn1c(=O)[nH]c2c(c1=O)CCC2	-2%	11%	1%	-1	-2%
C/C=C(\C)C(=O)NCCN1C2=NC[C@H](C(C)C)N2C[C@H]1Cc1ccc(O)cc1	-3%	0%	-5%	26	0%
CC1CCN(CCc2nc3cc(NC(=O)COc4ccc([N+](=O)[O-])cc4)ccc3n2C)CC1	u	16µM*	u	-101*	-7%
SMILES	HT1080 IDH1KD tx	DT40 TDP1 CPT	DT40 TDP1 no CPT	IL1B secr inh	HT1080NT lethal
CC1CN(C(=O)CSc2nnc(-c3ccccc3)o2)CC(C)O1 (centres undefined)	3%	1%	23%	4	2%
Cn1cc(C(=O)c2ccc(F)cc2)cc1-c1nc2ccccc2n1C	0%	u	16µM*	-29	-10%
NC(=O)C1CCCN1S(=O)(=O)c1ccc2ccccc2c1 (centres undefined)	0%	6%	18%	-20	-6%
Cc1ccc(NC(=O)C2CCCN(c3ncnc4c3nc3n4CCCCC3)C2)cc1F (centres undefined)	x	18µM*	23µM*	x	x
CN(C)c1ccc(/C=C/c2cccc3ccccc23)cc1	x	-18%	u	x	x
CN(C)c1ccc(O)c2c1CC1CC3C(N(C)C)C(=O)C(C(N)=O)=C(O)[C@@]3(O)C(=O)C1=C2O (some centres undefined)	x	2.1µM*	1.8µM*	-4	x
Cc1ccc(CN2CCC[C@]3(N[C@H](c4ccc(C(F)(F)F)cc4)[C@@H]4C(=O)N(C)C(=O)[C@@H]43)C2=O)cc1	-3%	u	u	5	-1%
COC(=O)CCN(C(=O)c1cccc([N+](=O)[O-])c1)c1ccccn1	5%	5%	-15%	-2	4%
CCCN(CCC)C(=O)c1cc(S(=O)(=O)N2CCCCC2)c[nH]1	-4%	-30%	-18%	-11	-1%
CCOC(=O)c1c(C(F)(F)C(F)(F)C(F)(F)C(F)(F)F)n[nH]c1C	-15%	u	-22%	19	-13%
CCOC(=O)[C@]12CCCC=C1N(CCC1=CCCCC1)C(=O)[C@H](CC(=O)NCCC(C)C)C2	u	15µM*	12µM*	-20	u
CC1Cc2ccccc2C(CCc2ccccc2)=N1 (centres undefined)	-2%	-30%	u	-1	7%
O=C(/C=C/c1ccccn1)NCC1Cc2cccc(-c3ncccn3)c2O1 (centres undefined)	x	2%	-12%	x	x
Cc1c(C)c(C)c(C(=O)c2ccc(NC(=O)c3ccccc3C(=O)O)cc2)c(C)c1C	-20%	8%	3%	14	-6%
CCOc1ccc(OCC)c(S(=O)(=O)NC2CC(C)(C)NC(C)(C)C2)c1	-6%	-12%	-19%	-59*	-2%
